Several values for one entry are separate records, joined by “and”; a condition that tells them apart may be missing. Identical values can stand only once. About 79,000 compounds went through this panel and 15% of them were active in at least one assay; those are over-represented in the sample as a whole. Where a structure was tested more than once in an assay, its records may differ in their call. Activity calls are given as the source filed them. Rule as the data show it: active = growth inhibition above about 70%; inactive = the rest.
Columns and labels:
[1] = NCI Yeast Anticancer Drug Screen. Data for the rad52 strain (AID 147);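 also: 0% = growth of vehicle-treated control cultures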; conditions: S. cerevisiae rad52 mutant growth inhibition, stronger effect = higher value
How it was run: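 Read-out: growth inhibition versus vehicle-treated controls. Cells were a DNA repair-deficient yeast strain treated with compounds.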

[2] = NCI Yeast Anticancer Drug Screen. Data for the wt1 strain (AID 149);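 also: 0% = growth of vehicle-treated wt1 cultures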; conditions: S. cerevisiae wt1 strain (SPY 50644) growth inhibition, stronger effect = higher value
How it was run: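 Readout: yeast growth inhibition, normalised to vehicle controls, in the wt1 strain exposed to test compounds.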

[3] = NCI Yeast Anticancer Drug Screen. Data for the rad50EPP+ strain (AID 151);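 also: 0% = growth of vehicle-treated control cultures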; conditions: S. cerevisiae rad50 mutant strain, stronger effect = higher value
How it was run: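 Growth inhibition read against vehicle controls in rad50EPP+ yeast, a strain altered in DNA damage repair, after compound exposure.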

[4] = NCI Yeast Anticancer Drug Screen. Data for the mgt1 strain (AID 153); conditions: S. cerevisiae mgt1 mutant growth inhibition, stronger effect = higher value
How it was run: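 mgt1 yeast grown with test compound; read-out is growth inhibition versus vehicle-treated cultures.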

[5] = NCI Yeast Anticancer Drug Screen. Data for the rad50 strain (AID 155);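 also: 0% = growth of vehicle-only cultures of the same strain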; conditions: S. cerevisiae rad50 strain growth inhibition, stronger effect = higher value
How it was run: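 Compounds were tested on a yeast strain with an engineered DNA damage repair alteration; the reported value is growth inhibition normalised to vehicle treatment.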

[6] = NCI Yeast Anticancer Drug Screen. Data for the mec2-1 strain (AID 157); conditions: S. cerevisiae mec2-1 strain, stronger effect = higher value
How it was run: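 Yeast mec2-1 mutant treated with compound. Readout: growth inhibition vs vehicle controls.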

[7] = NCI Yeast Anticancer Drug Screen. Data for the rad14 strain (AID 159);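 also: 0% = growth of vehicle-treated control cultures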; conditions: S. cerevisiae rad14 strain growth inhibition, stronger effect = higher value
How it was run: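 Compound-treated yeast with a defined DNA-repair lesion; growth inhibition normalised to vehicle-treated cultures.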

[8] = NCI Yeast Anticancer Drug Screen. Data for the sgs1 mgt1 strain (AID 161);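 also: 0% = growth of cultures given vehicle only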; conditions: S. cerevisiae sgs1 mgt1 strain, stronger effect = higher value
How it was run: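 Genetically altered yeast, compound exposure, growth inhibition relative to vehicle.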

[9] = NCI Yeast Anticancer Drug Screen. Data for the CLN2oe strain (AID 163);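 also: 0% = growth of vehicle-only control cultures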; conditions: S. cerevisiae CLN2oe strain, stronger effect = higher value
How it was run: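 Read-out: yeast growth inhibition, expressed relative to vehicle-only controls. The strain bears an engineered cell-cycle alteration.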

[10] = NCI Yeast Anticancer Drug Screen. Data for the cln2 rad14 strain (AID 165);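 also: 0% = growth equal to vehicle treated cultures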; conditions: S. cerevisiae cln2 rad14 strain, stronger effect = higher value
How it was run: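 cln2 rad14 yeast strain; compound exposure; growth inhibition read vs vehicle controls.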

[11] = NCI Yeast Anticancer Drug Screen. Data for the bub3 strain (AID 167); conditions: S. cerevisiae bub3 mutant strain, stronger effect = higher value
How it was run: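 Growth of a checkpoint-deficient yeast mutant is measured after compound exposure. Values represent inhibition relative to vehicle.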

[12] = NCI Yeast Anticancer Drug Screen. Data for the wt2 strain (AID 169);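 also: 0% = growth of vehicle-treated yeast cultures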; conditions: S. cerevisiae wt2 strain growth inhibition, stronger effect = higher value
How it was run: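 Read-out: growth inhibition versus vehicle-treated control cultures after compound exposure of the yeast strain.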

[13] = NCI Yeast Anticancer Drug Screen. Data for the mlh1 strain (AID 171);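 also: 0% = growth of vehicle-treated control cultures of the same strain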; conditions: S. cerevisiae mlh1 strain growth inhibition, stronger effect = higher value
How it was run: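 Read-out: growth inhibition versus vehicle controls. Strain: engineered yeast with a defined DNA repair or cell cycle defect, compound-treated.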

[14] = NCI Yeast Anticancer Drug Screen. Data for the sgs1 strain (AID 173);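 also: 0% = growth of vehicle-only control cultures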; conditions: S. cerevisiae sgs1 mutant, stronger effect = higher value
How it was run: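 Read-out: yeast growth inhibition relative to vehicle controls, following compound exposure of a strain with a defined DNA repair/cell cycle alteration.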

[15] = NCI Yeast Anticancer Drug Screen. Data for the mlh1 rad18 strain (AID 175); conditions: S. cerevisiae mlh1 rad18 strain growth inhibition, stronger effect = higher value
How it was run: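 Yeast w/ defined DNA-repair lesions; compound exposure; growth vs vehicle controls → % inhibition.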

[16] = NCI Yeast Anticancer Drug Screen. Data for the rad18 strain (AID 177); conditions: S. cerevisiae rad18 mutant growth inhibition, stronger effect = higher value
How it was run: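 Readout: growth inhibition vs vehicle controls. Cells: genetically altered yeast strain, DNA repair defect.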

[17] = at 5.0 µM (retest, dose inferred, filed as 0.5)
[18] = at 50.0 µM (retest, dose inferred, filed as 5.0)

Measured: growth inhibition

S=c1sc2c(s1)SCCS2
inactive: [1]; at 1.2 µM 1% | [1]; at 3.7 µM 1% | [1]; at 11.0 µM 4% | [1]; at 33.0 µM 5% | [1]; at 100.0 µM 7% | [2]; at 1.2 µM -1% | [2]; at 3.7 µM 1% | [2]; at 11.0 µM 1% | [2]; at 33.0 µM 0% | [2]; at 100.0 µM 2% | [3]; at 1.2 µM 2% | [3]; at 3.7 µM 3% | [3]; at 11.0 µM 6% | [3]; at 33.0 µM 14% | [3]; at 100.0 µM 9% | [4]; at 1.2 µM -2% | [4]; at 3.7 µM -1% | [4]; at 11.0 µM 18% | [4]; at 33.0 µM -14% | [4]; at 100.0 µM 5% | [5]; at 1.2 µM 0% | [5]; at 3.7 µM 3% | [5]; [17] 14% | [5]; at 11.0 µM -16% | [5]; at 33.0 µM 5% | [5]; [18] 49% | [5]; at 50.0 µM 13.7% and 58.8% | [5]; at 100.0 µM 6% | [6]; at 1.2 µM 2% | [6]; at 3.7 µM 2% | [6]; [17] -11% | [6]; at 11.0 µM -1% | [6]; at 33.0 µM -2% | [6]; [18] 23% | [6]; at 50.0 µM 5.65% and 50% | [6]; at 100.0 µM 0% | [7]; at 1.2 µM 1% | [7]; at 3.7 µM -4% | [7]; at 11.0 µM -2% | [7]; at 33.0 µM -1% | [7]; at 100.0 µM 5% | [8]; [17] -8% | [8]; [18] 54% | [9]; at 1.2 µM 0% | [9]; at 3.7 µM 0% | [9]; at 11.0 µM -2% | [9]; at 33.0 µM -4% | [9]; at 100.0 µM 0% | [10]; [17] -14% | [10]; [18] 32% | [10]; at 50.0 µM 7.95% and 60.4% | [11]; at 1.2 µM 1% | [11]; at 3.7 µM 2% | [11]; [17] -20% | [11]; at 11.0 µM 6% | [11]; at 33.0 µM 5% | [11]; [18] 49% | [11]; at 50.0 µM 20.4% and 64.8% | [11]; at 100.0 µM 4% | [12]; at 1.2 µM 1% | [12]; at 3.7 µM 2% | [12]; at 11.0 µM 2% | [12]; at 33.0 µM 3% | [12]; at 100.0 µM 4% | [13]; at 1.2 µM 1% | [13]; at 3.7 µM -2% | [13]; at 11.0 µM 5% | [13]; at 33.0 µM 1% | [13]; at 100.0 µM 3% | [14]; at 1.2 µM -1% | [14]; at 3.7 µM -1% | [14]; at 11.0 µM 0% | [14]; at 33.0 µM 0% | [14]; at 100.0 µM 3% | [15]; [17] 46% | [15]; [18] 59% | [15]; at 50.0 µM 20.8% and 57.5% | [16]; at 1.2 µM -4% | [16]; at 3.7 µM -3% | [16]; at 11.0 µM -2% | [16]; at 33.0 µM -15% | [16]; at 100.0 µM 6%
-2% (inactive) and 75.5% (active): [8]; at 50.0 µM

CNC(=O)OCc1c(COC(=O)NC)c(-c2ccc(Cl)c(Cl)c2)n2c1SCC2
active: [1]; at 100.0 µM 76% | [5]; at 100.0 µM 76% | [7]; at 100.0 µM 85% | [14]; at 100.0 µM 72% | [15]; at 50.0 µM 86% | [16]; at 100.0 µM 95%
inactive: [1]; at 1.2 µM 0% | [1]; at 3.7 µM 0% | [1]; at 11.0 µM 3% | [1]; at 33.0 µM 14% | [2]; at 1.2 µM -1% | [2]; at 3.7 µM 0% | [2]; at 11.0 µM -1% | [2]; at 33.0 µM -3% | [2]; at 100.0 µM 6% | [3]; at 1.2 µM -3% | [3]; at 3.7 µM -3% | [3]; at 11.0 µM -3% | [3]; at 33.0 µM -3% | [3]; at 100.0 µM 4% | [4]; at 1.2 µM -4% | [4]; at 3.7 µM -1% | [4]; at 11.0 µM -1% | [4]; at 33.0 µM -3% | [4]; at 100.0 µM 12% | [5]; at 1.2 µM -1% | [5]; at 3.7 µM -3% | [5]; [17] -17% | [5]; at 11.0 µM -3% | [5]; at 33.0 µM 4% | [5]; [18] 35% | [5]; at 50.0 µM 65.7% | [6]; at 1.2 µM -2% | [6]; at 3.7 µM -4% | [6]; [17] 0% | [6]; at 11.0 µM -3% | [6]; at 33.0 µM -4% | [6]; [18] 18% | [6]; at 50.0 µM 27.3% | [6]; at 100.0 µM 38% | [7]; at 1.2 µM 0% | [7]; at 3.7 µM 2% | [7]; at 11.0 µM 4% | [7]; at 33.0 µM 18% | [8]; [17] -5% | [8]; [18] 32% | [8]; at 50.0 µM 39.4% | [9]; at 1.2 µM -1% | [9]; at 3.7 µM -6% | [9]; at 11.0 µM -6% | [9]; at 33.0 µM -5% | [9]; at 100.0 µM -1% | [10]; [17] -3% | [10]; [18] 23% | [10]; at 50.0 µM 25.1% | [11]; at 1.2 µM -2% | [11]; at 3.7 µM -5% | [11]; [17] 0% | [11]; at 11.0 µM -4% | [11]; at 33.0 µM -6% | [11]; [18] 9% | [11]; at 50.0 µM 4.3% | [11]; at 100.0 µM 20% | [12]; at 1.2 µM -1% | [12]; at 3.7 µM -2% | [12]; at 11.0 µM -2% | [12]; at 33.0 µM -5% | [12]; at 100.0 µM 25% | [13]; at 1.2 µM -1% | [13]; at 3.7 µM -2% | [13]; at 11.0 µM -3% | [13]; at 33.0 µM -2% | [13]; at 100.0 µM 44% | [14]; at 1.2 µM -1% | [14]; at 3.7 µM -1% | [14]; at 11.0 µM 1% | [14]; at 33.0 µM 12% | [15]; [17] 2% | [15]; [18] 58% | [16]; at 1.2 µM 0% | [16]; at 3.7 µM 3% | [16]; at 11.0 µM 11% | [16]; at 33.0 µM 48%

— PubChem BioAssay (NCI)
